For 75 compounds, GTP binding activity (percent of control) results are on record in PubChem BioAssay AID758 (NMMLSC, 2007).

Each structure is given as a SMILES string. About 110 (0.058%) of roughly 190,000 compounds were called active. About 2% were inconclusive and are not listed. This excerpt belongs to a sample that is enriched for actives. Values without a mark were called inactive.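 Rule for the calls: active = fluorescent GTP binding to Rab7 beads changed by at least 20 points from the 100% baseline, either direction, mostly lower; inconclusive = compound itself probably fluorescent, or too few beads counted; inactive = the rest.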

The subject of the assay is Rab7 GTPase wild type (dog), Bodipy-FL-GTP binding. Briefly: wildtype dog Rab7 nucleotide binding alteration – biochemical, multiplex bead flow cytometry, primary screen (AID 758).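 Note: median green fluorescence of bound Bodipy-FL-GTP per Rab7 bead population.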 Particulars: GST-Rab7 beads, fluorescent GTP binding, at 10 µM, actives lie on both sides, untreated = 100%, excess cold GTP = 0%. (In general: Flow cytometry measures light scatter and fluorescence of single cells or particles in a stream.)
Regarding `COc1cc2[nH]c(=O)n(Cc3ccc(C(=O)NC4CCN(Cc5ccccc5)CC4)cc3)c(=O)c2cc1OC`, the GTP binding activity (percent of control) was 104%.
The value for `CN(C)S(=O)(=O)c1cccc(NC(=S)NCc2ccc3c(c2)OCO3)c1` was 104%; that for `CCOC(=O)c1ccc(N2C(=O)CC(N3CCN(C(=O)c4ccccc4)CC3)C2=O)cc1` (stereo not given) was 97%.
The value for `Cc1ccc(Nc2c(F)c(F)c(F)c(F)c2C(=O)O)c(C)c1` was 121% [activator] (active).
In the case of `OCCNCc1cccc(OCc2ccccc2Cl)c1` it was 97%; in that of `Cc1ccc(-c2cc(C(F)(F)F)n3ncc(C(=O)N4CCCCC4c4cccnc4)c3n2)cc1` (stereo not given), 97%.
As for `Cn1cnnc1SCC(=O)Nc1ccc(N2CCOCC2)cc1`, the GTP binding activity (percent of control) was 98%.
The value for `COCCCNc1nc2c(-c3cccc(C(F)(F)F)c3)nnn2c2ccccc12` was 105%; that for `CC(C)(C)C(=O)NCCCNc1ccc([N+](=O)[O-])cc1` was 94%.
The value for `COC(=O)c1c(NC(C)=O)sc(C(=O)Nc2ccccc2OC)c1C` was 106%; that for `Cc1ccccc1-n1nc(SCC(=O)O)sc1=S` was 99%.
The value for `NC(=O)c1ccccc1NC(=O)c1ccccc1F` was 99%; that for `c1ccc(Cc2cc[n+](Cc3ccccc3)cc2)cc1` was 106%; that for `CCN(CCn1cccn1)Cc1cn[nH]c1-c1ccc(OC)cc1F` was 97%.
With `Cc1cc(C)c(S(=O)(=O)N2CCOCC2)cc1C`, the GTP binding activity (percent of control) is 101%.
The value for `CCc1ccc(CN(C)C(=O)CCc2nnc(-c3ccc(-c4ccccc4)cc3)o2)nc1` was 96%; that for `O=C(NNC(=S)NCc1ccco1)C(c1ccccc1)c1ccccc1` was 105%; that for `O=[N+]([O-])c1ccc2[nH]c3c(c2c1)CCCC3O` (stereo not given) was 103%.
For `COc1cc(OC)cc(-c2nc(=S)n3ccsc3n2)c1`, the GTP binding activity (percent of control) is 99%.
With `C=CCN(CC=C)S(=O)(=O)c1ccc(C(=O)Nc2sc3c(c2C(N)=O)CCCCC3)cc1`, the GTP binding activity (percent of control) is 103%.
Take `NNC(=O)C1CC(O)CN1S(=O)(=O)c1ccc(Cl)cc1` (stereo not given): the GTP binding activity (percent of control) was 96%.
The value for `Cc1nc2sc3c(c2c(=O)n1NC(=O)CCl)CCCC3` was 90%; that for `O=C(CS(=O)(=O)c1ccccc1)Nc1ccc(S(=O)(=O)Nc2ccccn2)cc1` was 107%.
For `O=C(CSc1ccc([N+](=O)[O-])cn1)Nc1ccc(N2CCOCC2)cc1`, the GTP binding activity (percent of control) was 95%.
Consider `N#Cc1c(NC(=O)C2CC(Cl)=CCC2C(=O)O)sc2c1CCCCC2` (stereo not given), for which the GTP binding activity (percent of control) is 94%.
As to `C=CCn1nc(-c2ccccc2)c2c(C)onc2c1=O`, the GTP binding activity (percent of control) was 100%.
Consider `CCOc1cnc(-c2c(-c3ccccc3Cl)noc2C)o1`, for which the GTP binding activity (percent of control) is 96%.
The value for `Cc1ccc(C2CCN(C(=S)Nc3cccc(Cl)c3)C2)cc1` (stereo not given) was 101%.
As to `COc1ccc2cc(CCl)c(Cl)nc2c1`, the GTP binding activity (percent of control) was 91%.
The value for `Cc1ccc(NC(=S)NC(=O)c2ccc(-c3ccccc3)cc2)c(C)c1` was 100%; that for `Cc1ccc(C(=O)N/C(=C\c2cccs2)C(=O)NCCc2ccccn2)cc1C` was 106%; that for `CN1CCN(S(=O)(=O)c2cccc(C(=O)O)c2)CC1` was 98%.
The value for `Cc1cc(=O)n2[nH]c(-c3sccc3-n3c(C)ccc3C)cc2n1` was 91%; that for `COc1c(F)c(F)c(C(=O)O)c(Nc2ccccc2C)c1F` was 96%.
In the case of `Cc1cccc(C(=O)OCC(=O)NCC(C)C)c1O` it was 96%; in that of `Cc1cccc(/C(N)=N/OC(=O)c2ccccc2Cl)c1`, 95%.
Regarding `Cc1ccccc1OCCC(=O)OCC(=O)NC(C)c1ccccc1` (stereo not given), the GTP binding activity (percent of control) was 95%.
In the case of `CC(C)(C)c1cnnn1-c1ccc([N+](=O)[O-])cc1` it was 94%; in that of `CSc1ccc(CN2C(=O)NC3(CCCCCC3)C2=O)cc1`, 97%; in that of `CC(C)CC(CC(C)C)=NNC(=O)c1ccc(CSc2nncn2C)cc1`, 104%.
In the case of `Cc1[nH]nc(SCC(=O)NCC(C)C)c1[N+](=O)[O-]` it was 96%; in that of `O=C(Nc1ccc(Br)cn1)c1ccc([N+](=O)[O-])cc1Cl`, 98%; in that of `CCOC(=O)CNC(=O)CSc1ccc2nnc(-c3cccnc3)n2n1`, 96%.
`Cc1cccc(N2CCN(c3ccc(NC(=O)/C=C\C(=O)O)cc3)CC2)c1`: the GTP binding activity (percent of control) was 97%.
In the case of `O=C(CC1C(=O)NCCN1Cc1ccc(-c2ccccc2)cc1)NCc1ccncc1` (stereo not given), the GTP binding activity (percent of control) was 96%.
In the case of `CC(=O)NCC(=O)N1CCCC(C(=O)c2ccc3c4c(cccc24)CC3)C1` (stereo not given) it was 98%.
The value for `CCN(CC)S(=O)(=O)c1ccc(NC(=O)c2cccnc2Cl)c(NC(=O)c2cccnc2Cl)c1` was 91%; that for `CC(=O)c1c(C)[nH]c(C(=O)OCC(=O)NCCC(C)C)c1C` was 95%; that for `CCCNC(=O)c1c(Cl)cnn1-c1ccc(C)cc1` was 96%.
In the case of `Cc1ccc(C)c(Cn2nnc3c(=O)[nH]c(C(=O)Nc4ccc(F)cc4)nc32)c1` it was 102%; in that of `Cc1nc([N+](=O)[O-])c(NCCCO)n1Cc1ccccc1`, 96%.
For `CN1CCN(CCC(=O)N/N=C/C=C2\N(C)c3ccccc3C2(C)C)CC1`, the GTP binding activity (percent of control) was 98%.
In the case of `CSc1nsc(SC)c1NC(=O)OC1CCCCC1` it was 20% (active); in that of `COc1ccc(-c2nn(-c3ccccc3)cc2/C=C\C(=O)N2CCOCC2)cc1[N+](=O)[O-]`, 93%.
The value for `Cc1ccc(C(=O)NCC(=O)O)s1` was 95%; that for `CCN(CC(=O)Nc1ccc(Cl)c(S(=O)(=O)N(C)C)c1)Cc1nc2ccccc2c(=O)[nH]1` was 105%; that for `CCc1nc2ccccc2c(C(=O)OC2CCCCC2=O)c1C` (stereo not given) was 99%.
The value for `CN(CC(=O)Nc1ccccc1F)CC(=O)Nc1ccccc1Br` was 105%; that for `NS(=O)(=O)c1cccc(NC(=O)COC(=O)/C=C/c2ccco2)c1` was 94%; that for `COc1ccccc1N1CCN(c2ccc([N+](=O)[O-])nc2)CC1` was 104%.
As to `CCc1ccc(/C=C2\SC(N3CCOCC3)=NC2=O)cc1`, the GTP binding activity (percent of control) was 94%.
For the compound `Clc1cccc(-c2nc(NCC3CCCO3)c3ccccc3n2)c1` (stereo not given), the GTP binding activity (percent of control) is 96%.
`Cc1ccc(NC(=O)C2(N3CCC3=O)CCCCC2)cc1`: the GTP binding activity (percent of control) was 105%.
`O=C(Nc1ccccc1F)c1ccccc1-c1ccccc1`: the GTP binding activity (percent of control) was 74% (active).
In the case of `CNC(=O)COC(=O)c1cc(-c2ccc(OC)cc2)nc2ccccc12` it was 88%; in that of `CC(=O)Nc1ccc(Nc2nc3c(S(=O)(=O)c4ccc(C)c(C)c4)nnn3c3ccccc23)cc1`, 97%; in that of `Cc1ccc(CSc2nc3[nH]ncc3c(=O)[nH]2)cc1`, 93%.
In the case of `Cc1ccc(C(=O)Cn2cccn2)cc1` it was 106%.
The value for `Cc1ccc(N2C(=O)C(CC(=O)Nc3cccc(F)c3)N(CCc3ccncc3)C2=O)cc1` (stereo not given) was 97%; that for `COc1cc(NC(=O)COc2ccccc2Cl)ccc1NC(=O)C(C)C` was 98%; that for `C=CCN(Cc1nc(-c2cc(OC)c3c(c2)OCO3)oc1C)C1CCS(=O)(=O)C1` (stereo not given) was 92%.
In the case of `O=C(O)CCCCOn1ccnc1`, the GTP binding activity (percent of control) was 97%.
In the case of `CNc1nc2c(C)cccn2c(=O)c1C=Nc1ccc(OC)cc1` it was 90%.
For the compound `CCOC(=O)/C(C#N)=C/c1cn(CCC(=O)O)nc1-c1ccc(Br)cc1`, the GTP binding activity (percent of control) was 102%.
Take `O=C(COC(=O)c1ccccn1)Nc1cccc2ccccc12`: the GTP binding activity (percent of control) is 108%.
